Measured values taken from PubChem BioAssay (NCATS).
Results filed as inconclusive are left out. The source made the active and inactive calls. The call rests on the fitted dose curve; in most records, active means well fitted curve in the direction sought with a large enough effect; inconclusive means small, poorly fitted or top-dose-only effect, or another doubt; inactive means no such curve, though single readings can be large; an effect the other way counts as inactive or inconclusive.

What was measured:
[1] = UWB1.289-WTBRCA1 Cancer Cell Toxicity qHTS against the NCATS CANVASS Library (AID 1347354)
In short: (§1)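 Cells were seeded at 1000 per well and allowed to settle 4 hours at 37 degrees C before pin transfer of compounds as an 11-point series. Viability was read by CellTiter-Glo luminescence after 72 hours' exposure.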

[2] = HEK-293 Cancer Cell Toxicity qHTS against the NCATS CANVASS Library (AID 1347355); conditions: HEK-293 viability, CellTiter-Glo luminescence, 72 h; at 46.1 µM (top of the series); further: nearly all actives have a fitted effect of over 65% in size
In short: as §1

[3] = HPAF-II 24hr Apoptosis Induction qHTS against the NCATS CANVASS Library (AID 1347356)
In short: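 HPAF-II cells (500/well) in DMEM + 10% FBS were treated with an 11-point compound series for 24 hours at 37 degrees C. Caspase-3/7 activity was then read by Caspase-Glo DEVD luminescence after 15 min.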

[4] = HEK293 18hr Apoptosis Induction qHTS against the NCATS CANVASS Library (AID 1347357)
In short: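 Caspase-3/7 luminescence (DEVD substrate, Caspase-Glo) after 18 h compound exposure of HEK293 cells, 500 cells/well; 11-point series; doxorubicin titration as control.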

[5] = HPAF-II 12hr Apoptosis Induction qHTS against the NCATS CANVASS Library (AID 1347358)
In short: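 HPAF-II cells (500/well, DMEM + 10% FBS) were exposed to compounds for 12 hours at 37 degrees C. Caspase-3/7 activity was then read by Caspase-Glo 3/7 luminescence after 15 min at room temperature.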

[6] = HEK293 24hr Apoptosis Induction qHTS against the NCATS CANVASS Library (AID 1347359)
In short: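 Caspase-3/7 activation measured as luminescence from the DEVD-based Caspase-Glo reagent, 15 min at room temperature, following 24-hour compound treatment of HEK293 cells.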

[7] = HPAF-II 18hr Apoptosis Induction qHTS against the NCATS CANVASS Library (AID 1347360)
In short: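 Caspase-Glo 3/7 luminescence (DEVD substrate) after 15 min RT; HPAF-II, 500 cells/well, 18 h compound exposure at 37 degrees C, qHTS series; doxorubicin control 0.1nM - 4uM.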

[8] = HEK293 12hr Apoptosis Induction qHTS against the NCATS CANVASS Library (AID 1347361)
In short: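 500 HEK293 cells/well; cpds pin-transferred, 11-pt conc series; 12 h, 37 degrees C/5% CO2; Caspase-Glo 3/7 added, 15 min RT dark; luminescence.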

[9] = target: Luciferin 4-monooxygenase (Photinus pyralis) (UniProt P08659); test: Firefly luciferase counterscreen qHTS: Assay Interference Panel against the NCATS CANVASS Library (AID 1347363)
Chain of Luciferin 4-monooxygenase (Photinus pyralis) (P08659 whole entry, looked up): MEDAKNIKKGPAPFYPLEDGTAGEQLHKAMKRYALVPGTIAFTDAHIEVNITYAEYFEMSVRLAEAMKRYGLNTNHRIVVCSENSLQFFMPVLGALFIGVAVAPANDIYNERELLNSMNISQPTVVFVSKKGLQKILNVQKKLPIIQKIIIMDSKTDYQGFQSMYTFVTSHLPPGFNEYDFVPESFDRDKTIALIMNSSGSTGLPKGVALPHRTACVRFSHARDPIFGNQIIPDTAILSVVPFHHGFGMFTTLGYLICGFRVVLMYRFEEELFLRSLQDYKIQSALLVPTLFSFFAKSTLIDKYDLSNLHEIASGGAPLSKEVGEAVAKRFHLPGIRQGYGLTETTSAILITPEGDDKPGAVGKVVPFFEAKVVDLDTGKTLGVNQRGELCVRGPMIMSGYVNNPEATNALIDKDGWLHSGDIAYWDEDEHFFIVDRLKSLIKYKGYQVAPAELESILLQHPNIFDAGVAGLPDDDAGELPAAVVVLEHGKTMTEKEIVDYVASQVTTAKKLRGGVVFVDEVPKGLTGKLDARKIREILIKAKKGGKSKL
In short: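 Luminescence inhibition readout: compounds (11-point qHTS) sat 15 min at room temperature with substrate mix (0.013 mM luciferin and ATP), then firefly luciferase was added and signal read 5 min later.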

[10] = KB-8-5-11 Cancer Cell Toxicity qHTS against the NCATS CANVASS Library (AID 1347364); further: nearly all actives have a fitted effect of over 75% in size
In short: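 KB-8-5-11 cells (500/well) in DMEM + 10% FBS were exposed to compounds in an 11-point qHTS series for 72 hr at 37C, 5% CO2. Viability was read by CellTiter-Glo luminescence.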

[11] = SDT Cancer Cell Toxicity qHTS against the NCATS CANVASS Library (AID 1347365);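 further: SDT canine glioma cells 500 per well in 1536 well plates; nearly all actives have a fitted effect of over 60% in size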
In short: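 SDT canine glioma cells (500 cells/well) were exposed to compounds in an 11-point series for 72 hr at 37C, 5% CO2; viability was read as ATP content by CellTiterGlo luminescence.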

[12] = KB-3-1 Cancer Cell Toxicity qHTS against the NCATS CANVASS Library (AID 1347366); conditions: outcome: dose series up to 46.1 µM; further: nearly all actives have a fitted effect of over 75% in size
In short: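 500 KB-3-1 cells/well; compounds pin-transferred, 11-pnt series; 72 hr, 37C/5% CO2; CellTiter-Glo, 10 min RT; luminescence read-out.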

[13] = qHTS for ATAD5 Agonist screened against the NCATS CANVASS Library (AID 1347367)
In short: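 Luminescence read-out: ATAD5-driven luciferase in stably transfected HEK 293T cells, which rises post-transcriptionally with DNA damage. Cells were exposed 16hr at 37C to test compound; a CellTiter-Fluor fluorescence read (1hr) measured viability first.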

[14] = G06 Cancer Cell Toxicity qHTS against the NCATS CANVASS Library (AID 1347368); further: nearly all actives have a fitted effect of over 60% in size
In short: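 G06 dog glioma cells seeded at 500 cells/well were exposed to compounds (11-point qHTS series) for 72 hr at 37C, 5% CO2; viability read as ATP content by CellTiterGlo luminescence.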

[15] = MCF7 Cancer Cell Toxicity qHTS against the NCATS CANVASS Library (AID 1347369)
In short: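 Luminescent ATP signal (CellTiterGlo) served as the cytotoxicity read-out after MCF7 breast cancer cells had been incubated 72 hr at 37C with natural products in an 11-point titration.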

[16] = qHTS for ATAD5 Antagonist screened against the NCATS CANVASS Library (AID 1347370);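 further: HEK293T cells carrying an ATAD5 luciferase reporter co-treated with 10 µM 5-fluorouridine; nearly all actives have a fitted effect of over 65% in size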
In short: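 HEK293T cells with a stably integrated ATAD5-controlled luciferase reporter were exposed to compounds (11-pt) alongside 10 uM 5-fluorouridine as ATAD5 stabilizer for 16hr at 37C. Viability was read by CellTiter-Fluor fluorescence, then ATAD5 by luminescence.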

[17] = J3T Cancer Cell Toxicity qHTS against the NCATS CANVASS Library (AID 1347371);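 further: J3T is a canine glioma cancer cell line seeded at 500 cells per well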
In short: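 J3T dog glioma cells (500 cells/well) were exposed to compounds in an 11-point series for 72 hr at 37C, 5% CO2. Cytotoxicity was read as ATP content by CellTiterGlo luminescence.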

[18] = target: Nuclear receptor subfamily 1 group I member 3 (Homo sapiens) (UniProt Q14994); test: qHTS for Constitutive Androstane Receptor (CAR) Antagonist screened against the NCATS CANVASS Library (AID 1347372);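 further: cells stimulated with 50 nM CITCO agonist so inhibition reflects antagonism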
Chain of Nuclear receptor subfamily 1 group I member 3 (Homo sapiens) (Q14994 whole entry, looked up): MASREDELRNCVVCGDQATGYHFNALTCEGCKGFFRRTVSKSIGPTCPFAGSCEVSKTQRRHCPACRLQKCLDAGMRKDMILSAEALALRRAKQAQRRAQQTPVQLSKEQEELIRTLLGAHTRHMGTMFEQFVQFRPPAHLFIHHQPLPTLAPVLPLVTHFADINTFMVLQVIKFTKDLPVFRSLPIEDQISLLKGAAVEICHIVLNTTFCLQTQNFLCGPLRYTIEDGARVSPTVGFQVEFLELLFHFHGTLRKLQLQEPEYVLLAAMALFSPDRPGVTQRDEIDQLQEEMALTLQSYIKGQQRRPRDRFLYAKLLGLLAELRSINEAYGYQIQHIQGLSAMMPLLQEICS
In short: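 HepG2-CYP2B6-hCAR double-stable cells plated, 4hr attach; cpd pin-transferred; CITCO 50 nM final; 24hr 37C/5% CO2; CellTiter-Fluor 1hr (fluorescence), then ONE-Glo luminescence.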

[19] = target: Nuclear receptor subfamily 1 group I member 3 (Homo sapiens) (UniProt Q14994); test: qHTS for Constitutive Androstane Receptor (CAR) Agonist screened against the NCATS CANVASS Library (AID 1347373);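 further: every well also contained 1.5 µM PK11195 alongside the test compound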
In short: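 HepG2 cells stably expressing hCAR and a CYP2B6-2.2kb luciferase reporter were treated for 24hr at 37C with compounds (11-point qHTS) in the presence of 1.5uM PK11195. Reporter activation was read by ONE-Glo luminescence.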

[20] = test system: NAD(P)H diaphorase (Clostridium kluyveri); test: Diaphorse counterscreen qHTS: Assay Interference Panel against the NCATS CANVASS Library (AID 1347362)
In short: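 Counterscreen for coupling-enzyme interference: resorufin fluorescence from resazurin/NADH turnover, read after 5 min at room temperature. Compounds were tested over an 11-point series after 15 min dark preincubation with diaphorase in PBS-Tween.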

Measured: outcome

NCCc1c[nH]c2ccc(O)cc12
inactive: [1] | [2] | [3] | [4] | [5] | [6] | [7] | [8] | [9] | [10] | [11] | [12] | [13] | [14] | [15] | [16] | [17] | [18] | [19]

NCCc1c[nH]c2ccccc12
inactive: [1] | [2] | [3] | [4] | [5] | [6] | [7] | [8] | [20] | [9] | [10] | [12] | [13] | [14] | [15] | [16] | [17] | [18] | [19]
